A selection: hits, their analogues and other compounds. The true share with any hit is near 21%.
RORgamma inh – blocks mouse ROR gamma transcriptional activity; P51450; Drosophila S2 Gal4-RORgamma UAS-luciferase reporter, 20 h; Potency, µM (titrated, usually from 53.6 µM), for the others: at the top dose activity change, negative = inhibition, usual class: inhibitors; actives 5.4% (n = 310,000); also: potency is read from the fitted curve at half-maximal effect; nearly all actives have a fitted effect of over 60% in size
Target sequence (P51450 whole entry, looked up, the tested form may be a part): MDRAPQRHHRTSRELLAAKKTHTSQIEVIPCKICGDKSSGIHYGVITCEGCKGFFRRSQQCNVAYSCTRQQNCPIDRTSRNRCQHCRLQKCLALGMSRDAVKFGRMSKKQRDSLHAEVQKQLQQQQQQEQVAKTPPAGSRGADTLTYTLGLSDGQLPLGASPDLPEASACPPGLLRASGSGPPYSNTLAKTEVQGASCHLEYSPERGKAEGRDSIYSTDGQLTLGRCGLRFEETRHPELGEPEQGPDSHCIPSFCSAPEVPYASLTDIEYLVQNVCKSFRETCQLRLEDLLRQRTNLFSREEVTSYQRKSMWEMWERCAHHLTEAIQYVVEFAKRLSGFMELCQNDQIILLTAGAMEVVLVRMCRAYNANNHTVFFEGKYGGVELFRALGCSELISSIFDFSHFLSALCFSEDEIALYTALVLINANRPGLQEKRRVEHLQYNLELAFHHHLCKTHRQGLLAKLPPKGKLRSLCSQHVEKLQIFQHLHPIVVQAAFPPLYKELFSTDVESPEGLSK
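Stably transfected Drosophila Schneider cells are the test system, with ROR gamma fused to Gal4 and luciferase under UAS control; luminescence is read after 20 hr of 700 uM copper sulfate induction at ambient temperature.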
ELG1 DNA repair – inhibitors of ELG1-dependent DNA repair in HEK293T cells. Potency, µM (series often up to 46.1 µM), without a hit: at the highest dose activity change, negative = inhibition, usual class: inhibitors. actives 2.3% (n = 330,000). HEK293T ELG1-luciferase reporter, luminescence, 16 h; DNA damage induced by 5-fluorouridine. AID 504467; also: potency is read from the fitted curve at half-maximal effect; nearly all actives have a fitted effect of over 55% in size
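Luminescence from the luciferase reporter, measured 30 min after ONE-Glo reagent at room temperature, was the read-out. Beforehand, 2,000 cells per well were exposed for 16 hr at 37 °C to 5-fluorouridine together with compound or vehicle.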
Gal4-VP16 FLuc – Gal4-VP16 reporter inhibition counter-screen | Drosophila S2 Gal4-VP16 UAS-luciferase, luminescence, 20 h | actives 3.5% (n = 310,000) | Potency, µM (doses to about 53.6 µM), without a hit: top-dose activity, negative = inhibition, most hits filed as inhibitors;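 also: Gal4-VP16 expression switched on by copper sulfate through the metallothionein promoter; potency is read from the fitted curve at half-maximal effect; nearly all actives have a fitted effect of over 50% in size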
DT40 TDP1 CPT – DT40-hTDP1 cell growth loss with CPT | Potency, µM (top dose mostly 46.2 µM), for the others: at the highest dose activity change, negative = growth inhibition, hits mostly inhibitors | actives 12% (n = 420,000) | chicken DT40 Tdp1-/-;hTDP1 cells + 20 nM CPT, ATP luminescence, 48 h; also: potency is read from the fitted curve at half-maximal effect; nearly all actives have a fitted effect of over 55% in size
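Chicken DT40 Tdp1-/- cells complemented with human TDP1, 400 cells/well, exposed to compounds plus 20 nM camptothecin for at least 48 h at 37 C; viability read as ATP content by CellTiter-Glo luminescence.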
IL-1B inflam inh – inflammasome signaling inhibition, IL-1 beta readout; THP-1 LPS/ATP IL-1B secretion, AlphaLISA, 16 h; stronger effect = lower value; activity change, % at 57.5 µM; actives 4.7% (n = 360,000); in the data active = activity change below about -50%; inconclusive = mostly about -30% to -49%
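Secreted IL-1B measured by AlphaLISA bead assay after 16 h compound exposure of THP-1 cells; compounds (final up to 57.5 uM) added 1 h before LPS (250 ng/mL) and ATP (1.25 mM) stimulation; lower signal means less secretion.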
TDP1 cell noCPT – qHTS for Inhibitors of human tyrosyl-DNA phosphodiesterase 1 (TDP1): qHTS in cells in absence of CPT. Potency, µM (titrated, usually from 46.2 µM), inactives show at the highest dose activity change, negative = growth inhibition, most hits filed as inhibitors. actives 15% (n = 420,000). DT40 Tdp1-/- hTDP1 cells, no CPT, ATP luminescence, 48 h; also: potency is read from the fitted curve at half-maximal effect; nearly all actives have a fitted effect of over 55% in size
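Stably hTDP1-transfected Tdp1-null chicken DT40 cells were treated with library compounds minus camptothecin and grown for at least 48 hr at 37 °C, after which cellular ATP was quantified by luminescence.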
* = called active by the depositor; ? = inconclusive; / = no result shown; ! = not active in a repeat; [ ] = dose if it differs, or a comment. Unless noted, calls follow the shape of the dose curve; as a rule, active = well fitted curve in the direction sought with a large enough effect; inconclusive = small, poorly fitted or top-dose-only effect, or another doubt; inactive = no such curve, though single readings can be large; an effect the other way counts as inactive or inconclusive. % is scaled to controls: 0 for no effect and ±100 for the full control effect.

SMILES	RORgamma inh	ELG1 DNA repair	Gal4-VP16 FLuc	DT40 TDP1 CPT	IL-1B inflam inh	TDP1 cell noCPT
COc1ccc(NC(=O)C23CC4CC(C2)CC(c2ccc(C)cc2)(C4)C3)cc1	27%	-12%	?	29µM*	-7	23µM*
CC(C)(C)[C@@H](O)C(Cc1ccc(Cl)cc1)n1cncn1 (stereo partly drawn)	-4%	/	1%	/	/	/
CC1(C(=O)NS(=O)(=O)c2ccc(C#N)cc2)CCN1C(=O)Cc1ccc(-c2ccccc2)cc1 (stereo not drawn)	/	/	/	1%	36	10%
O=C1NC(=S)S/C1=C\c1cccc([N+](=O)[O-])c1	/	/	/	?	22	13µM*
COCC(=O)N(C)c1nnc(-c2ccc([N+](=O)[O-])cc2)s1	15%	18%	-1%	-29%	-58*	2%
Cc1cc(C(=O)N/N=C/C=C/c2ccccc2)c(C)o1	7.9µM*	-1%	11µM*	-19%	-24	-22%
COc1cc(/C=C(\C#N)C(N)=O)cc(CSc2nc3ccccc3s2)c1O	5.6µM*	/	14µM*	15µM*	/	15µM*
CC(C)c1ccc(Nc2nnc(SCC(=O)NCC3CCCO3)s2)cc1 (stereo not drawn)	/	?	/	?	11	16µM*
COc1ccc(Cl)cc1N(CC(=O)N/N=C/c1ccc(OC(C)C)cc1)S(=O)(=O)c1ccc(C)c([N+](=O)[O-])c1	13%	-1%	-6%	-16%	-15	-19%
CCCCCCC[n+]1ccc(/C=C/c2c(C)[nH]c3ccccc23)c2ccccc21	/	/	/	1.3µM*	/	1.3µM*
CCCCc1nc2sc3c(=O)n(N)cnc3c2c2c1CCCC2	-6%	5%	-4%	-25%	8	?
CCOc1ccccc1N(C(=O)c1ccccc1Cl)C1=NC(C)(C)CS1	18µM*	-7%	5%	-27%	-8	?
COc1ccc(C2=NN(C(=O)CSc3nc(=O)n4cccc(C)c4n3)C(c3ccc(C)cc3)C2)cc1 (stereo not drawn)	/	12%	/	?	-5	?
COc1ccccc1NC(=O)c1cc2c(CO)cnc(C)c2oc1=Nc1ccccc1	13%	?	-8%	?	48	8.2µM*
O=C(/C=C/c1cccc([N+](=O)[O-])c1)n1cnc2ccccc21	11µM*	-2%	-7%	2.6µM*	-68*	2.6µM*
COc1ccc(CCNCC(O)COc2c(C)cccc2C)cc1OC (stereo not drawn)	1%	-12%	9%	-28%	-67*	?
NC(=O)CCC(=O)N1CCCC(C(=O)c2ccc(C(F)(F)F)cc2)C1 (stereo not drawn)	6%	-4%	-3%	-14%	-4	19%
CC1(C)SC(=S)N(NC(=O)Nc2cccc3ccccc23)C1N(O)C(=O)Nc1ccccc1 (stereo not drawn)	-28%	?	?	?	-25	16µM*
Cc1cc(C)nc(Nc2ccc(F)cc2)n1	-24%	12%	3%	7%	-9	1%
CN(C)CCCN(C(=O)COc1ccccc1)c1nc2ccc(Cl)cc2s1	-10%	7%	-16%	?	-51*	?
CN(C)c1ccc(/C=C2/CCCc3c2nc2ccccc2c3C(=O)O)cc1	/	/	/	-2%	/	-20%
COc1ccccc1NC(=O)C1CCCN(S(=O)(=O)c2ccc3c(c2)CC(C)N3C(C)=O)C1 (stereo not drawn)	-2%	0%	-13%	?	1	7.3µM*
Cc1ccc(NC(=O)c2cc3c(s2)CCCC3)cc1	?	?	2%	?	-53*	-30%
Cc1ccc(-c2nc(NC(=O)CSc3ccc4ccccc4n3)ns2)cc1	-29%	?	?	15µM*!	10	?
O=S(=O)(Nc1cccc(S(=O)(=O)N2CCOCC2)c1)c1cccs1	/	-5%	/	5%	9	-2%
SMILES	RORgamma inh	ELG1 DNA repair	Gal4-VP16 FLuc	DT40 TDP1 CPT	IL-1B inflam inh	TDP1 cell noCPT
CCc1ccc2[nH]c(=O)c(CN(CCCN3CCOCC3)C(=O)Nc3ccc(F)cc3)cc2c1	-6%	?	-14%	?	?	13µM*
Cc1ccc(S(=O)(=O)N2CCC(=O)N(C(COCc3ccc(C(F)(F)F)cc3)Cc3ccccc3)CC2)cc1 (stereo not drawn)	22%	0%	2%	9.2µM*	-17	18µM*
COCCn1c(C)cc(C(=O)CSc2cc(C)c3ccccc3n2)c1C	?	-22%	-2%	?	-69*	?
Cc1cccc(NC(=O)CSc2nc3ccccc3nc2N2CCCCC2)c1C	/	/	/	23µM*	/	12µM*
COc1ccc(C2CC(C(F)(F)F)n3nc(C(=O)O)c(Br)c3N2)cc1 (stereo not drawn)	-15%	6%	12%	6%	25	-31%
O=C(NCCc1ccccn1)C1CCCN1S(=O)(=O)c1ccc(Cl)cc1 (stereo not drawn)	-14%	14%	12%	-2%	10	-22%
CCS(=O)(=O)N1CC(=O)N(c2cccc(Cl)c2)C(C)(C(=O)NC2CCCCCC2)C1 (stereo not drawn)	/	/	/	-17%	/	6%
Fc1ccc(/C=N/NC(=S)Nc2cccnc2)cc1F	-2%	?	1%	?	-8	?
O=C(/C=C\c1cccs1)c1c(O)ccc2ccc(=O)oc12	-22%	?	-18%	?	-83*	?
O=C(O)c1ccc(NC(=O)c2ccccc2NC(=O)c2cccc(Br)c2)cc1	16%[1.91 µM]	10%	8%	?	5	-28%
NC(=O)Cn1c(=O)n(-c2ccc(F)c(Cl)c2)c(=O)c2sc3ccccc3c21	/	/	/	-15%	/	?
Cc1cccc(C)c1NC(=O)CNC(=O)c1ccc2c(c1)NC(=O)CS2	/	0%	/	8%	15	6%
COc1ccc(NC(=O)CCS(=O)(=O)c2ccccc2Cl)cc1S(=O)(=O)Nc1ccc(Cl)cc1	37%	?	10%	?	-14	16µM*
COC(=O)[C@H](C)NC(=O)c1cc2c(cn1)[nH]c1ccccc12	4%	-9%	14%	18µM*	-85*	18µM*
CCN(CC)S(=O)(=O)c1ccc(N/N=C/c2ccc(OC)c(OC)c2OC)nc1	-8%	-25%	-10%	?	5	18µM*
O=[N+]([O-])c1ccc(CN2CCSCC2)cc1	-24%	6%	-2%	7%	-15	-16%
CC(=O)N1CCN(C(=O)COC(=O)/C=C/c2ccccc2[N+](=O)[O-])CC1	/	21%	/	-20%	9	3%
Oc1cc(NCCc2cccnc2)cc2cccnc12	/	23µM*	/	/	/	/

Screens as filed in PubChem.
